Measurements published in PubChem BioAssay.
Activity calls are given as the source filed them.

Columns and labels:
[1] = small-molecule microarray binders of probe aShh, primary screen, biochemical, biotinylated probe, 635/667 nm fluorescence (AID 1114); details: higher = more signal;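 further: probe is biotin-labelled aShh protein from a stem cell growth factor screen; measures binding of labelled protein to compounds printed on the slide; score merges feature fluorescence at 667 nm with signal-to-noise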
[2] = small-molecule microarray binders of probe aNog, primary screen, biochemical, biotinylated probe, 635/667 nm fluorescence (AID 1115); details: higher = more signal;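 further: probe is biotinylated aNog protein used at 0.15 µg/mL for 1 h at 4 C; z-score combines 667 nm fluorescence of each spot with its signal to noise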
[3] = molecular target: Torsin-1A-interacting protein 1 (Homo sapiens) (UniProt Q5JTV8); assay: LAP1 binders from COS7 cell lysate, primary screen, small-molecule microarray, 635/667 nm fluorescence (AID 1116); details: COS7-hLAP1 lysate binding, 635 nm fluorescence, higher = more signal
[4] = molecular target: Albumin (Bos taurus) (UniProt P02769); assay: bovine serum albumin binders on microarray, profiling panel, artefact control for SMM control protein annotation, biochemical, small-molecule microarray, Alexa647 label, 635/667 nm fluorescence (AID 1118); details: BSA-A647 binding, fluorescence 635 nm, higher = more signal;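 further: score merges 667 nm emission intensity and signal-to-noise per printed compound spot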
[5] = small-molecule microarray binders of probe aXIP, primary screen, biochemical, NeuroSMM set, 635/667 nm fluorescence (AID 1119); details: higher = more signal, called active from +8 up or from −8 down;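 further: probe is the protein aXip251-270 applied at 1 µg/mL to compound-printed slides; binding of probe to printed compounds measured as 667 nm fluorescence plus signal to noise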
[6] = small-molecule binders of probe aNOTCH3, primary screen, biochemical, small-molecule microarray, 635/667 nm fluorescence (AID 1120); details: higher = more signal;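 further: probe is a biotin-tagged antibody raised against NOTCH3 rather than NOTCH3 protein; score merges spot fluorescence near 667 nm with spot signal to noise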
[7] = small-molecule binders of probe aNOTCH2, primary screen, biochemical, small-molecule microarray, 635/667 nm fluorescence (AID 1121); details: higher = more signal;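 further: score merges feature fluorescence read at 667 nm with its signal to noise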
[8] = molecular target: Carbonic anhydrase 2 (Homo sapiens) (UniProt P00918); assay: CAII small-molecule binders, profiling panel, biochemical, small-molecule microarray, Alexa647-labelled CAII (AID 1122); details: CAII-A647 binding fluorescence, higher = more signal
[9] = COS7 lysate on small-molecule microarray, probe aHis, 635 nm (AID 1123); details: COS7 cell lysate, fluorescence, higher = more signal;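 further: z-score combines 667nm fluorescence intensity with signal-to-noise per printed compound spot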
[10] = compound binding in COS7 lysate, probe aLAP1, primary screen, cell lysate, small-molecule microarray (AID 1124); details: probe aLAP1, fluorescence, higher = more signal;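 further: lysate comes from COS7 cells expressing LAP1 and is applied at 0.3 µg/mL; score merges spot fluorescence near 667 nm with signal-to-noise over triplicate slides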
[11] = tested on: Sam68 (KHDRBS1); assay: Sam68 small-molecule binders, primary screen, biochemical, small-molecule microarray, 635 nm fluorescence (AID 1125); details: small-molecule microarray binding, higher = more signal;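 further: score merges 667 nm channel intensity with signal to noise over triplicate slides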
[12] = tested on: Chordin-like protein 2 (CHRDL2); assay: CHRDL2 small-molecule binders, primary screen, biochemical, small-molecule microarray, 635 nm fluorescence (AID 1126); details: small-molecule microarray binding, fluorescence 635 nm; higher = more signal;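 further: printed compound slides probed with Chrdl2 protein at 4 µg/mL for 1 h at 4 C; score merges 667 nm emission intensity with signal to noise over three replicate slides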
[13] = molecular target: Concanavalin-A (Canavalia ensiformis) (UniProt P02866); assay: ConA small-molecule binders, primary screen, artefact control for SMM control protein annotation, biochemical, small-molecule microarray, Alexa647 label, 635 nm (AID 1127); details: ConA-A647 binding fluorescence, higher = more signal;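 further: z combines 667 nm emission intensity with signal-to-noise across three replicate slides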
[14] = anti-His antibody binders, primary screen, artefact control for SMM control protein annotation, biochemical, small-molecule microarray, 635 nm fluorescence (AID 1128); details: anti-His Alexa647 antibody binding, higher = more signal;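 further: score merges feature fluorescence with signal-to-noise for each printed compound spot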
[15] = tested on: Human papillomavirus type 1a E7 protein (residues 1-88); assay: HPV1a E7 small-molecule binders, primary screen, biochemical, small-molecule microarray, residues 1-88, 635 nm (AID 1129); details: small-molecule microarray binding, fluorescence 635 nm; higher = more signal
[16] = molecular target: Focal adhesion kinase 1 (Homo sapiens) (UniProt Q05397); assay: small-molecule microarray binders of FAK, primary screen, biochemical, 635/667 nm fluorescence, BSA, DTT (AID 1130); details: PTK2 binding, 635 nm fluorescence, higher = more signal;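 further: composite of spot emission at 667 nm and signal to noise over triplicate slides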
[17] = tested on: Fibrinogen (Alexa647-labelled); assay: fibrinogen binders on compound microarrays, profiling panel, artefact control for SMM control-protein annotation, biochemical, small-molecule microarray, 635/667 nm fluorescence (AID 1131); details: fibrinogen-A647 binding fluorescence, higher = more signal;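 further: z-score merges 667 nm fluorescence with per-spot signal-to-noise over triplicate slides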
[18] = molecular target: Follistatin (Homo sapiens) (UniProt P19883); assay: follistatin binders on small-molecule microarrays, primary screen, biochemical, small-molecule microarray, 635/667 nm fluorescence (AID 1132); details: FST binding, 635 nm fluorescence, higher = more signal
[19] = molecular target: Fibroblast growth factor 2 (Homo sapiens) (UniProt P09038); assay: FGF2 binders on small-molecule microarrays, primary screen, biochemical, small-molecule microarray, 635/667 nm fluorescence (AID 1133); details: small-molecule microarray binding, FGF2, fluorescence 635/667; higher = more signal
[20] = mitochondrial membrane potential change in A549 cells, profiling panel, cell-based, JC-1 fluorescence, basal, 24 h, 100 nL (AID 1138); details: higher = more signal;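 further: A549 lung adenocarcinoma cells under basal conditions with no added stimulus; test concentration not given here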

Follistatin (Homo sapiens), sequence (P19883 whole entry, looked up): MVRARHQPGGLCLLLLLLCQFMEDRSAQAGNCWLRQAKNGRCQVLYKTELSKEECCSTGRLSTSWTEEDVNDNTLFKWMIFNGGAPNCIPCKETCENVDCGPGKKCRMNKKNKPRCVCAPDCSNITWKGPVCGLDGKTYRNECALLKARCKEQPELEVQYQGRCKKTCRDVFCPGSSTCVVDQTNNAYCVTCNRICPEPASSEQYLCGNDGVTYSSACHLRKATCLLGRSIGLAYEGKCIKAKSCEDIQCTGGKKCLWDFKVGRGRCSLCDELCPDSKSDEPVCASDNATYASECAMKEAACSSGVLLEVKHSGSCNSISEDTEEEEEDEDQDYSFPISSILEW
Focal adhesion kinase 1 (Homo sapiens), sequence (Q05397 whole entry, looked up): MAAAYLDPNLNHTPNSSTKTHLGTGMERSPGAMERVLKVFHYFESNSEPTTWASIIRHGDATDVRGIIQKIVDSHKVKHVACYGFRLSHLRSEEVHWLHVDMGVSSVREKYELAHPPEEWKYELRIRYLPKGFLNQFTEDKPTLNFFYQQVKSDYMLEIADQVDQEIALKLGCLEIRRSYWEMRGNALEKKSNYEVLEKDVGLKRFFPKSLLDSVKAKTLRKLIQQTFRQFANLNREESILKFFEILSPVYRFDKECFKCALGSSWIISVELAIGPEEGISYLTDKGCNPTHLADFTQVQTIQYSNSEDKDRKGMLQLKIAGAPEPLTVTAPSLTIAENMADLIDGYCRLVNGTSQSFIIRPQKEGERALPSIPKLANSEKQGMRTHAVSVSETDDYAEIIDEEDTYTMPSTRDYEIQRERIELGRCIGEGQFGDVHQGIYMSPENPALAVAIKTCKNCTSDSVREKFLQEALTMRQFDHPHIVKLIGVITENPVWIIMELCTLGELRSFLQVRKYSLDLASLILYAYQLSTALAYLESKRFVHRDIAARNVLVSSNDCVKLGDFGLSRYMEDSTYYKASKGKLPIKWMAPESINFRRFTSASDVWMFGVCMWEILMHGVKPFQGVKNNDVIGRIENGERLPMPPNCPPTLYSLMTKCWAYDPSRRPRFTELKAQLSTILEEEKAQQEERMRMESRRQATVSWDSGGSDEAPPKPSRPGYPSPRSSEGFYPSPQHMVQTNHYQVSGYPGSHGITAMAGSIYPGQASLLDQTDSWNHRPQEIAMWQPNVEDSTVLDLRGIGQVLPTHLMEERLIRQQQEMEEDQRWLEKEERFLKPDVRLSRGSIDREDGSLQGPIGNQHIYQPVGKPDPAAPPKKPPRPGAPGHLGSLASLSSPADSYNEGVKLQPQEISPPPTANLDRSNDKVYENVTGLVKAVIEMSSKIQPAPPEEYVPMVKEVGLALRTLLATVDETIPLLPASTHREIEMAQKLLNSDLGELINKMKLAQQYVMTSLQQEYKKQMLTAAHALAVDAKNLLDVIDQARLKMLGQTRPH
Fibroblast growth factor 2 (Homo sapiens), sequence (P09038 whole entry, looked up): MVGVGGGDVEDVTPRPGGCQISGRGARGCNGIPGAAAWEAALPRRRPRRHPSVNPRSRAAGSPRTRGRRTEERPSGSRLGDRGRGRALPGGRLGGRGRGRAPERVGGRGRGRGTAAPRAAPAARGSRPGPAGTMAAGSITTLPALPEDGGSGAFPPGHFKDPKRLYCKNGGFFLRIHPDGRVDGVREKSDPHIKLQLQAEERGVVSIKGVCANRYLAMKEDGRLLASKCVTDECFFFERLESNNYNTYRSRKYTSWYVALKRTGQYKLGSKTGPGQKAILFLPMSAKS
Concanavalin-A (Canavalia ensiformis), sequence (P02866 whole entry, looked up): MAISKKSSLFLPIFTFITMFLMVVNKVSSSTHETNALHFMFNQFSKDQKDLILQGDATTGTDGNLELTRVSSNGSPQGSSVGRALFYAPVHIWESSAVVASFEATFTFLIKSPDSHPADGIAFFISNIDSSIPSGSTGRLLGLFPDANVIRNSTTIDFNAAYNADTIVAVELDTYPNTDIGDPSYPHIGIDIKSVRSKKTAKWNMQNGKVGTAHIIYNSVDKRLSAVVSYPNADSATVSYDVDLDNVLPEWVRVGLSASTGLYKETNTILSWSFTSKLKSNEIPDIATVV
Torsin-1A-interacting protein 1 (Homo sapiens), sequence (Q5JTV8 whole entry, looked up): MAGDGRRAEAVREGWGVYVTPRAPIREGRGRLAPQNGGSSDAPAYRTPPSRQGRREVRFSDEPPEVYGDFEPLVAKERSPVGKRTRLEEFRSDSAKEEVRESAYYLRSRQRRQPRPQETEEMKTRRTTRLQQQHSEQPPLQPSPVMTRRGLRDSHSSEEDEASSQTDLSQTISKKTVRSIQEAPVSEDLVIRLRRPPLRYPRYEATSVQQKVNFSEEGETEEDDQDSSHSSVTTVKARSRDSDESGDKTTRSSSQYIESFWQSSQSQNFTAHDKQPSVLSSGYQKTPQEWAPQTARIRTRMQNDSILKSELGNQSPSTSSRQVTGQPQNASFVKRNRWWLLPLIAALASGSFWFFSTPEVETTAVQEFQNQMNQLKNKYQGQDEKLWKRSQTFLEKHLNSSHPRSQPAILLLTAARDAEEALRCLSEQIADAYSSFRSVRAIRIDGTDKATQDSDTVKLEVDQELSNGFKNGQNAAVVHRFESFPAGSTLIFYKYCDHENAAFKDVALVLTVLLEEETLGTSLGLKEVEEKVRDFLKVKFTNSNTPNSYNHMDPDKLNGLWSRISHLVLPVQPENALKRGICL
Albumin (Bos taurus), sequence (P02769 whole entry, looked up): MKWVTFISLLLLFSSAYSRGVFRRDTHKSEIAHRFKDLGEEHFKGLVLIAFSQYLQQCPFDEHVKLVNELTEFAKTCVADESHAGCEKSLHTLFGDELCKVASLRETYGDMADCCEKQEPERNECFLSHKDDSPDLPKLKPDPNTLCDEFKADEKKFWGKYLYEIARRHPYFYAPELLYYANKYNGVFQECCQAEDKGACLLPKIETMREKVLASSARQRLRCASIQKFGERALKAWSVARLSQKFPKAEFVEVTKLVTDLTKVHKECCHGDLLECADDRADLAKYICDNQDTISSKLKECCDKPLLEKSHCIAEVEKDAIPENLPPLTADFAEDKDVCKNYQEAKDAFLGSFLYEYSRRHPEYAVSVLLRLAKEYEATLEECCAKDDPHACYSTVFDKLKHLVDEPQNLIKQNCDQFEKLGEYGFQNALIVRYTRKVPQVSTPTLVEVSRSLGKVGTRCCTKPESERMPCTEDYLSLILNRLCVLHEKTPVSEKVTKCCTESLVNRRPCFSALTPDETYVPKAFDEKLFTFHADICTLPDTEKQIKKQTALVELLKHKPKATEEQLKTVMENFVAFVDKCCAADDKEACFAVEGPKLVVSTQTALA

SMILES | composite z-score [1] | composite z-score [2] | composite z-score [3] | composite z-score [4] | composite Z-score [5] | composite z-score [6] | composite z-score [7] | composite z-score [8] | composite z-score [9] | composite z-score [10] | composite z-score [11] | composite z-score [12] | composite z-score [13] | composite z-score [14] | composite z-score [15] | composite z-score [16] | composite z-score [17] | composite z-score [18] | composite z-score [19] | z-score [20]
C=CCN1C(=O)[C@@]2(O[C@@H](CCn3cc(CCO)nn3)[C@H]([Si](C)(C)c3ccc(OC)cc3)[C@H]2C)c2cc(NC(=O)c3ccc(OC)cc3)ccc21 | -0.0035 | -0.056 | 0.403 | -0.0754 | -0.444 (inactive) | 0.0676 | 0.443 | 0.156 | 1.36 | 0.493 | 1.15 | 0.808 | 1.08 | 0.309 | 0.812 | 0.129 | 0.323 | 1.14 | 0.645 | 2.77
[N-]=[N+]=NCc1ccccc1C[C@]1(C(=O)NCc2ccccc2)N=C(c2ccc(OCCCO)cc2)O[C@H]1c1ccccc1 | 0.23 | 0.682 | 1.31 | 0.992 | 0.945 (inactive) | 0.2 | 0.139 | 0.396 | 1.85 | 1.45 | 1.16 | -1.4 | 1.09 | 1.67 | 1.18 | 0.445 | 0.813 | -0.257 | -0.0593 | 0.488
CC(C)C(=C=CC[C@@H](O)c1ccc(CO)o1)CCO | -0.123 | 0.0954 | 0.42 | -0.596 | 1.71 (inactive) | -0.0984 | -0.11 | 0.795 | 0.57 | -0.0333 | 0.541 | 0.107 | 0.349 | 0.635 | -0.356 | -0.7 | 0.401 | 0.987 | 1.05 | 1.86
C=C(COC)/C(=C/C[C@H](OC(C)=O)c1ccc(CO)o1)c1cnc2ccccc2c1 | 0.0893 | 0.186 | 0.845 | 0.15 | 0.837 (inactive) | 0.116 | -0.11 | 0.969 | 1.25 | -0.105 | 1.29 | 1.14 | 1.09 | 1.28 | 1.17 | 0.284 | -0.0185 | 1.42 | 1.31 | 0.861
O=c1n(-c2ccccc2)c(=O)n2n1CC(COc1ccccc1)=C1[C@@H](CCc3ccccc3)OB(O)C[C@@H]12 | 0.277 | -0.118 | 0.684 | 0.488 | 0.237 (inactive) | 0.0596 | -0.063 | 0.0107 | 0.516 | 0.362 | 1.3 | 0.0848 | 0.515 | 1.01 | 1.04 | 0.12 | 0.501 | 0.763 | 0.853 | 1.25
COC(=O)C(CC#Cc1ccc2c(c1)[C@]1(C(=O)N2)[C@H](C(=O)O)[C@H]2C(=O)O[C@H](c3ccccc3)[C@H](c3ccccc3)N2[C@@H]1c1ccc(OCCO)cc1)C(=O)OC | 0.166 | 0.78 | 1.5 | 0.956 | -0.908 (inactive) | 0.123 | -0.0333 | 0.703 | 2.07 | 0.279 | 1.3 | -0.756 | 1.2 | 0.479 | 1.24 | 0.918 | 0.812 | 0.0447 | 0.549 | -0.22
COc1ccc([Si](C)(C)[C@H]2[C@H](CC(=O)N(CCO)Cc3ccccc3)O[C@@]3(C(=O)N(Cc4ccc(N5CCOC5=O)cc4)c4ccccc43)[C@@H]2C)cc1 | 0.493 | 0.473 | 0.639 | -0.604 | 0.989 (inactive) | -0.0044 | -0.168 | 0.393 | 0.704 | 0.0474 | 0.641 | 0.457 | 1.06 | 0.845 | 0.0593 | 0.16 | 0.474 | 0.878 | 0.66 | 0.784
C=CCC(OC(C)=O)[C@@H]1[C@@H](N(Cc2ccc(-c3cccc(C(F)(F)F)c3)o2)C(=O)c2ccc(-c3ccccc3)cc2)c2cc(OCCCO)ccc2N1C(=O)Cc1ccc(OC)cc1 (stereo not given in full) | -0.0931 | -0.0086 | -0.0085 | -0.84 | 0.298 (inactive) | -0.0647 | -0.0832 | -0.149 | -0.249 | -0.231 | -0.836 | -0.0712 | -1.26 | -0.729 | 0.0685 | -0.0642 | -0.407 | 0.451 | -0.196 | 1.65
C=C(COC)C(=O)CC[C@@H](OC(=O)c1ccccc1-c1ccccc1C(=O)O)c1cccc(OCCO)c1 | -0.153 | 0.176 | 0.671 | -0.39 | -0.122 (inactive) | -0.15 | -0.154 | 0.713 | 0.19 | -0.402 | -0.296 | 0.192 | 0.375 | -1.24 | -0.533 | -0.508 | -0.661 | 1.27 | 0.866 | 1.46
C=CC[C@]1(C(=O)N2CCCCC2)COC(c2ccc(OCCCO)cc2)=N1 | -0.138 | 0.179 | 1.01 | 0.837 | -0.216 (inactive) | -0.152 | -0.173 | 0.818 | 2.22 | 0.523 | -0.48 | -0.802 | -1.46 | -1.2 | 0.633 | -0.0161 | -0.236 | -0.465 | -0.453 | 2.27
COCCCNC(=O)[C@@]1(C)c2ccccc2C(=O)N(Cc2cc(F)cc(C(F)(F)F)c2)[C@H]1c1ccc(CO)cc1 | -0.0769 | -0.144 | 0.0999 | -1.33 | 0.0737 (inactive) | -0.336 | -0.126 | 0.74 | 2.01 | 0.346 | 0.0363 | -1.94 | -0.453 | -0.224 | -1.01 | -0.706 | -1.61 | -1.48 | -0.521 | 1.25
COCCCN1C(=O)[C@@]2(Cc3ccccc31)c1ccccc1C(=O)N(Cc1ccccc1Cl)[C@H]2c1ccc(CO)cc1 | -0.0066 | 0.206 | 0.167 | -0.538 | -0.17 (inactive) | -0.126 | -0.162 | 0.106 | -0.0024 | 0.179 | 0.0462 | -0.272 | 0.0915 | -1.15 | -1.53 | -0.557 | -0.358 | -0.45 | -0.0761 | 0.83
COc1ccc([Si](C)(C)[C@@H]2[C@@H](CC(=O)N3CCC[C@H]3CO)O[C@]3(C(=O)N(Cc4ccc(I)cc4)c4ccccc43)[C@H]2C)cc1 | 0.0611 | 0.201 | 0.252 | -1.32 | -0.36 (inactive) | -0.0328 | -0.0707 | -0.0226 | 0.713 | 0.147 | 1.32 | 1.06 | 1.19 | 1.14 | 0.989 | 0.178 | 0.584 | 1.34 | 1.56 | 1.05
CCCCC(=C=CC[C@H](O)c1cccc(OCCO)c1)CCO | 0.0639 | 0.0511 | 0.338 | 0.15 | -0.434 (inactive) | -0.0699 | -0.162 | 0.681 | 0.24 | 0.133 | -0.319 | -0.361 | -0.245 | 0.0233 | -0.282 | 0.44 | -0.644 | 0.455 | 0.287 | 1.97
O=C1O[C@@H](c2ccccc2)[C@@H](c2ccccc2)N2[C@@H](c3ccc(OCCO)cc3)[C@]3(C(=O)Nc4ccc(C#CC5(O)CCCCCC5)cc43)[C@@H](C(=O)NC[C@H](O)c3ccccc3)[C@H]12 | 0.172 | 1.21 | 1.94 | 0.879 | -0.363 (inactive) | 0.158 | 0.0278 | 0.695 | 1.56 | 2.16 | 1.32 | 0.127 | 1.17 | 2.14 | 1.08 | 0.745 | 0.407 | 1.23 | 0.505 | -0.482
COC(=O)c1c(CC[C@@H](CO)NC(=O)Nc2ccc(OC)cc2)oc(C(=O)Cc2ccccc2)c1C(=O)OC | -0.138 | 0.068 | 0.333 | 0.771 | 0.466 (inactive) | -0.004 | -0.0776 | 0.656 | 0.261 | 0.21 | 0.603 | 0.12 | 0.688 | -0.177 | 0.45 | -0.181 | 0.211 | 0.473 | 0.434 | 1.02
C=C[C@H](OC)[C@@H](OC(=O)Nc1ccc(OC)cc1)c1ccc(OC)c(O)c1 | 0.0062 | -0.358 | -0.557 | -2.02 | -0.403 (inactive) | -0.374 | -0.181 | 0.633 | -0.844 | 0.0191 | -0.667 | -2.31 | -2.17 | -1.22 | -1.3 | 0.7 | -2.93 | -0.823 | -1.23 | 1.19
